Pf growth 48h = P. falciparum growth inhibition at 48 hours (one generation); P. falciparum luciferase growth in erythrocytes, 48 h; Potency, µM (titrated, usually from 28.7 µM), usual class: inhibitors; hit rate 5.9% among 310,000
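In quantitative HTS format, infected erythrocytes bearing luciferase-reporter parasites were treated for a single generation at 37 C. Luminescence after adding detection reagent served as the growth measure.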
FBPA Giardia inh = blocks Giardia fructose-bisphosphate aldolase activity. purified Giardia FBPA. hit rate 0.71% among 290,000. Potency, µM (titrated, usually from 59.6 µM), most hits filed as inhibitors; also: nearly all actives have a fitted effect of over 55% in size
Target sequence (A8B2U2 whole entry, looked up): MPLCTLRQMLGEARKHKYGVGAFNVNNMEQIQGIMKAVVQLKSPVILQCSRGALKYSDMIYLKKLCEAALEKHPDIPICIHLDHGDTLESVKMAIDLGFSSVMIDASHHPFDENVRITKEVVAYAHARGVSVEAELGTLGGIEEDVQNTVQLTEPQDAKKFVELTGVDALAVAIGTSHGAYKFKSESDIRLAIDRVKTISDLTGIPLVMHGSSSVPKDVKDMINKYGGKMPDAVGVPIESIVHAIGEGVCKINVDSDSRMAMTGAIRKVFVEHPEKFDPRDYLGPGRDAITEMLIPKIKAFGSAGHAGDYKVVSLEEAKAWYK
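Giardia FBPA (40 nM reagent) was preincubated 10 min at RT with compound (up to 57.5 uM final), then substrate plus GAPDH/TPI/NAD/arsenate coupling system with diaphorase/resazurin was added; resorufin fluorescence (525/598 nm) was read after 20 min.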
Shiga inhibitor = blocks Shiga toxin action in Vero cells. AID 2315. hit rate 9.2% among 290,000. Vero cells, Shiga toxin protein synthesis inhibition reporter. inhibition, % at 38.7 µM; in the data active = inhibition mostly above about 28%, no sharp cut-off; inactive = mostly below about 43%
CHX counter = affects cycloheximide protein synthesis inhibition readout, counter-screen. cell reporter, cycloheximide protein synthesis inhibition counterscreen. max response, %. hit rate 12% among 300,000. AID 2314; in the data active = max response mostly above about 13%, no sharp cut-off; inactive = mostly below about 14%; also: read at 38.3 µM for the half of the compounds with a filed dose
Pf growth 96h = P. falciparum growth inhibition at 96 hours | Potency, µM (doses to about 28.7 µM), most hits filed as inhibitors | hit rate 6.9% among 320,000 | P. falciparum luciferase reporter growth, 96 h | AID 504834
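Readout is luminescence from an integrated firefly luciferase in P. falciparum. Red cells, 2% hematocrit and 0.05% parasitemia final, were cultured with compound through two parasite generations (96 hours) at 37 C, 5% CO2.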
NS1 function inh = inhibitors of influenza NS1 protein function; AID 2326; hit rate 0.4% among 270,000; Potency, µM (titrated, usually from 46.1 µM); calls by dose curve; also: actives are rising curves; nearly all actives have a fitted effect of over 50% in size
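In this qHTS, NS1 from influenza A is expressed in budding yeast, where it slows growth. Cells are switched from glucose to 2% galactose medium (pH 6.0, -URA), treated with compound, and growth recovery is read at OD600.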
Hits are given with their value; n = inactive; u = inconclusive; x = not tested or not shown; + = active, no number; [ ] = another dose, or the depositor's remark. Rows were chosen to be rich in hits. Some 21% of all compounds tested hit in one or more screens of this group. Unless noted, calls follow the shape of the dose curve; as a rule, active = well fitted curve in the direction sought with a large enough effect; inconclusive = small, poorly fitted or top-dose-only effect, or another doubt; inactive = no such curve, though single readings can be large; an effect the other way counts as inactive or inconclusive.

SMILES	Pf growth 48h	FBPA Giardia inh	Shiga inhibitor	CHX counter	Pf growth 96h	NS1 function inh
COc1ccc(NC(=O)N2CC[C@@]3(CCCN(S(C)(=O)=O)C3)C2)cc1	x	n	x	x	x	x
Fc1cccc(-c2cc3nc4c(c(N5CCC6(CC5)OCCO6)n3n2)CCCC4)c1	9.3µM	n	108	28	n	n
CCOC(=O)CCc1c(C)c2ccc(OCC)c(C)c2oc1=O	x	n	n	n	u	n
CC(=O)c1c(C)n(CC(=O)NCc2ccco2)c2ccccc12	u	n	n	n	n	n
O=C(Nc1ccc2oc(-c3ccncc3)nc2c1)c1ccccc1	n	n	n	n	n	x
CC(NC(=O)C1CCCN1S(=O)(=O)c1cccc2nsnc12)c1ccccc1 (stereo unspecified)	n	x	n	n	u	n
CCOC(=O)N1CCN(C(=O)CCN2C(=O)/C(=C\c3ccccc3OC)SC2=S)CC1	u	x	n	n	n	n
Cc1ccc(N2CCN(c3ccc(NCc4nc5ccccc5n4C)cc3)CC2)cc1	13.1µM	n	n	n	5.22µM	n
C=CCNC(=O)/C(C#N)=C/c1ccccc1OCc1ccc(C(=O)OC)cc1	n	n	n	n	n	n
COC(=O)C1=CN(Cc2ccccc2)C=C(C(=O)OC)C1c1ccc(O)c(OC)c1	13µM	n	x	n	n	n
Cc1onc(-c2c(F)cccc2Cl)c1C(=O)NCc1ccco1	n	n	n	n	1.5µM	u
Cc1cccc(NC(=O)[C@@H](CC(C)C)NC(=O)[C@@H]2Cc3ccccc3CN2)c1	u	x	n	n	n	n
COc1cc(CC(NC(C)=O)C(=O)NC2CCN(c3nc(OC)nc(OC)n3)CC2)cc(OC)c1 (stereo unspecified)	13µM	n	n	n	5.2µM	n
Cc1onc(-c2ccccc2Cl)c1C(=O)OCN1C(=O)c2ccccc2C1=O	n	n	n	n	13.1µM	n
COc1ccc(/C=C/C(=O)OCC(=O)Nc2ccc3c(c2)OCO3)cc1	n	x	x	x	n	x
Cc1ccc(S(=O)(=O)n2ccc3c(OCCOCCSCC(NC(=O)OC(C)(C)C)C(=O)O)cccc32)cc1 (stereo unspecified)	u	n	n	n	9.28µM	n
COCCCn1c(SCC(=O)NC2CCCC2)nnc1-c1cccs1	n	n	n	n	n	n
CSc1nnc(N2C(=O)C(O)=C(C(=O)c3ccco3)C2c2ccccc2)s1 (stereo unspecified)	n	n	n	n	n	n
CCCCNC(=O)CN(Cc1ccco1)S(=O)(=O)c1ccc(C(C)=O)cc1	n	x	x	x	n	x
CCOC(=O)N1CCN(C(=O)C2CCC(=O)N(CCCN3CCCC3=O)C2)CC1 (stereo unspecified)	n	x	n	n	n	n
CCCn1c2ccccc2c2cnn(CC(=O)NC3CCCCC3)c(=O)c21	n	x	n	n	n	n
CCN1C(=O)[C@H]2[C@H]3[C@H](O)[C@H](O)C/C(=N/O[C@@H]4O[C@@H](COC(C)=O)[C@@H](OC(C)=O)[C@@H](OC(C)=O)[C@H]4OC(C)=O)[C@H]3CC[C@@H]2C1=O	x	n[12.9 µM]	x	x	x	x
COC(=O)[C@@H](NC(=O)O[C@@H]1C(=O)c2cc(OC)ccc2O[C@H]1c1cccc(OC)c1)C(C)C	x	n	x	x	x	x
CC(=O)NCc1ccc(-c2csc(-c3cccs3)n2)cc1	n	n	86	21	n	n
NNC(=O)Cn1nc(Cc2ccccc2)n(N)c1=O	n	x	x	x	n	x
SMILES	Pf growth 48h	FBPA Giardia inh	Shiga inhibitor	CHX counter	Pf growth 96h	NS1 function inh
Cc1c(C(=O)N2CCN(C)CC2)oc2ccc(S(=O)(=O)N3CCOCC3)cc12	n	n	n	n	8.3µM	n
CN(Cc1cccs1)C(=O)Cc1csc(-c2ccccc2)n1	n	n	69.1	47.2	n	x
C[C@]12CCC(=O)C=C1CCC1C3CC[C@](O)(C(=O)CO)[C@@]3(C)CC3OC312 (stereo partly specified)	x	n	x	x	x	x
CCOC(=O)c1ccc(NC(=O)COc2ccccc2CNC2CCCC2)cc1	4.7µM	n	n	n	n	n
O=C(NC1CCc2ccccc21)c1cc(COc2c(F)cccc2F)on1 (stereo unspecified)	n	n	n	21.0	n	n
Cn1c(=O)c2ncn(CC(=O)O)c2n(C)c1=O	n	n	n	n	n	n
COc1cccc(N2C(=NC(=O)COc3ccccc3)SC3CS(=O)(=O)CC32)c1 (stereo unspecified)	n	x	n	n	u	n
CSc1cccc(NC(=S)N(CCCN2CCC(C)CC2)Cc2cccs2)c1	u	n	n	n	u	x
CN(C)c1ncc2nc(-c3ccccc3)c(=O)n(CCC#N)c2n1	x	n	x	x	x	x
O=C1/C(=C\c2ccco2)SC(=S)N1c1ccc(O)cc1	n	u	n	n	n	n
O=C(NNC(=S)NCc1ccc(Cl)cc1)c1ccc(Br)o1	n	n	n	n	n	n
CCn1cc(Br)c(C(=O)NN)n1	n	n	n	58	n	n
COc1ccc(Br)cc1CNC(=O)Cn1nc(C)n2cccc2c1=O	n	x	n	n	n	n
CC1CCCN(CCCNS(=O)(=O)c2ccc3c(c2)CCN3C(=O)C2CC2)C1 (stereo unspecified)	n	x	n	n	n	n
COC(=O)c1c(NC(=O)CN2CCC3(O)CCCCC3C2c2cc(OC)ccc2OC)sc(C)c1C (stereo unspecified)	u	n	n	n	10.4µM	n
O=C(NC1CCCCC1)C(c1ccc2ncccc2c1)N(Cc1cccs1)C(=O)c1cccs1 (stereo unspecified)	12µM	n	n	n	u	n
CN(C)/C=N/c1sc2c(c1C#N)CCCC2	n	u	116	35	n	n
CN(C)c1ccc(/C=C/C(=O)c2cccc(Br)c2)cc1	n	n	127	64	u	n
O=C(NNc1nc2ccccc2o1)c1ccccc1	n	n	55.5	29.8	n	n
Cc1cc(C)cc(N(CC(=O)NCc2cccnc2)S(C)(=O)=O)c1	n	n	n	n	u	n
CC1CCCCC12NC(=O)N(CC(=O)Nc1ccc(N3CCCCC3)cc1)C2=O (stereo unspecified)	n	x	x	x	n	x
CC(=O)OCC(=O)Nc1cc(S(=O)(=O)N2CCCCCC2)ccc1Cl	n	n	n	n	n	x
O=C(NCCc1ccc2c(c1)OCCO2)c1cc(F)cc(F)c1	n	n	21	25	n	n
OCC#Cc1cnc2ccccc2c1	n	n	n	25.6	u	n
CN(C)c1ccnc2sc(C(=O)c3ccc(Br)cc3)c(N)c12	n	n	n	n	n	u
SMILES	Pf growth 48h	FBPA Giardia inh	Shiga inhibitor	CHX counter	Pf growth 96h	NS1 function inh
CN1C(=O)Cc2cc(S(=O)(=O)Nc3ccc(Cl)cc3)ccc21	n	n	n	n	n	n
COc1ccc(C(=O)Nn2c(SCC(=O)NCC3CCCO3)nc3ccccc3c2=O)cc1 (stereo unspecified)	n	n	n	n	x	n
Cc1ccccc1OCC(=O)NC(=S)Nc1ccccc1N1CCN(S(C)(=O)=O)CC1	n	x	n	n	n	n
Cc1cccc(OCC2=NS(=O)(=O)c3ccccc3N2)c1	n	n	106	38	n	n
c1ccc(CCNc2c3c(nc4ncnn24)CCC3)cc1	1.5µM	n	n	n	n	n
COc1cccc(CNC(=O)C2CCN(S(=O)(=O)N3CCC(C)CC3)CC2)c1	n	n	n	n	13µM	n
CC(C)(C)c1ccc(C(=O)NC(=S)NCc2cccnc2)cc1	n	n	+	45	n	n

Screening results from PubChem.
